Bioassay records deposited in PubChem BioAssay by National Center for Advancing Translational Sciences (NCATS).
The list is not random: actives were taken first. Their share in the collection is about 21%.
DT40 TDP1 CPT: qHTS for Inhibitors of human tyrosyl-DNA phosphodiesterase 1 (TDP1): qHTS in cells in presence of CPT; AID 686979, 2013; chicken DT40 Tdp1-/-;hTDP1 cells + 20 nM CPT, ATP luminescence, 48 h; actives 12% (n = 420,000); Potency, µM (titrated, usually from 46.2 µM), hits mostly inhibitors; also: nearly all actives have a fitted effect of over 55% in size
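Cell growth measured by CellTiter-Glo luminescence after a minimum 48 h, 37 C compound exposure with 20 nM CPT in Tdp1-knockout DT40 cells stably expressing hTDP1, seeded 400/well; qHTS titration format.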
D3 ag: qHTS of D3 Dopamine Receptor Agonist: qHTS; actives 0.58% (n = 410,000); D3R DiscoveRx beta-arrestin cells, luminescence, 90 min; max activation, %; in the data active = max activation above about 30%
Target sequence (P35462 whole entry, looked up): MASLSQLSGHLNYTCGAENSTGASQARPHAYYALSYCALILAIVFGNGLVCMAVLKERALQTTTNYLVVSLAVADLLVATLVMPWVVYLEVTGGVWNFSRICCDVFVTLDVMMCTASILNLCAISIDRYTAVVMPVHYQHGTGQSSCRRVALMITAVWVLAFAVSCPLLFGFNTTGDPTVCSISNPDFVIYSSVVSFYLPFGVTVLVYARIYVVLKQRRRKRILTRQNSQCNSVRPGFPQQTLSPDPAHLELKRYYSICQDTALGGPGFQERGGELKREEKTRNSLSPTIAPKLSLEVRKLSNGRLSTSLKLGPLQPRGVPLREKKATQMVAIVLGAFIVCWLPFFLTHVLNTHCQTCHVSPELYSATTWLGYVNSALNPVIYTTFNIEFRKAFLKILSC
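Agonist mode: compounds and dopamine controls were applied to plated cells for 90 min at 37 degrees C after an overnight attachment at 1500 cells/well. Luminescent read-out followed 30 - 60 minutes at room temperature with DiscoveRx detection reagent.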
TDP1 cell noCPT: qHTS for Inhibitors of human tyrosyl-DNA phosphodiesterase 1 (TDP1): qHTS in cells in absence of CPT. DT40 Tdp1-/- hTDP1 cells, no CPT, ATP luminescence, 48 h. Potency, µM (titrated, usually from 46.2 µM), most hits filed as inhibitors. actives 15% (n = 420,000). AID 686978, 2013; also: nearly all actives have a fitted effect of over 55% in size
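No-CPT arm: Tdp1-/-;hTDP1 DT40 cells (400/well) plus compounds, incubated ≥48 hr at 37 °C. Readout CellTiter-Glo luminescence.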
ClpP mod: qHTS Assay for Activators of ClpP; purified B. subtilis ClpP, FRET peptide cleavage, 20 min; Potency, µM (highest dose often 57.5 µM); actives 1.9% (n = 340,000); active = well fitted falling curve with a large enough effect; inconclusive = small, poorly fitted or top-dose-only effect; inactive = no such curve, though single readings can be large or run the other way; also: the source files actives as falling curves though it sought activators and does not explain the sign; nearly all actives have a fitted effect of over 65% in size
Target sequence (P80244 whole entry, looked up): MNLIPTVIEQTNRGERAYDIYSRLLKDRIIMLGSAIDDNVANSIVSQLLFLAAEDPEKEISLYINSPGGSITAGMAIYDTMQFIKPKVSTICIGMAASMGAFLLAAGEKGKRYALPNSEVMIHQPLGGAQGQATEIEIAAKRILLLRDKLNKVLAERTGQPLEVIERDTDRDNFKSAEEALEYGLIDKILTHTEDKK
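Buffer: 100 mM Tris/HCl pH8, 100 mM KCl, 0.05% low protease BSA, 2.5% glycerol, 0.01% Tween-20. ClpP 10 microg/mL final; 20 min RT; delta FRET normalized to ADEP and DMSO controls.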
IL-1B inflam inh: qHTS for Inhibitors of Inflammasome Signaling: IL-1-beta AlphaLISA Primary Screen | actives 4.7% (n = 360,000) | AID 743279, 2014 | THP-1 LPS/ATP IL-1B secretion, AlphaLISA, 16 h; stronger effect = lower value | activity change, % at 57.5 µM; in the data active = activity change below about -50%; inconclusive = mostly about -30% to -49%
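THP-1 cells pretreated 1 hr with compounds (up to 57.5 uM final), then stimulated with LPS (250 ng/mL final) plus ATP (1.25 mM final); secreted IL-1B measured by AlphaLISA after 16 hr, decreased signal indicating inhibition.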
D3 antag: qHTS of D3 Dopamine Receptor Antagonist: qHTS; D(3) dopamine receptor (Homo sapiens), P35462; D3R cells, DiscoveRx beta-arrestin luminescence, antagonist mode; stronger effect = lower value; max response, negative = inhibition, %; actives 2.5% (n = 360,000); AID 652054, 2013; in the data active = max response below about -50%; inconclusive = no clear call, values can overlap the other calls
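Cells plated overnight at 1500 cells/well, then exposed to library compounds with dopamine controls for 90 minutes at 37 degrees C. DiscoveRx reagent added for 30–60 minutes at room temperature; luminescence read, quantitative HTS format.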
Large screens that a line does not name were inactive. Unless noted, calls follow the shape of the dose curve; as a rule, active = well fitted inhibition curve with a large enough effect; inconclusive = small, poorly fitted or top-dose-only effect; inactive = flat fitted curve, though single readings scatter.

C#CC[N+](C)(C)CC#Cc1ccccc1	IL-1B inflam inh -66 (no result: ClpP mod)
NS(=O)(=O)c1ccc(N2N=C(c3ccccc3)CC2c2cccc(F)c2)cc1 (centres undefined)	DT40 TDP1 CPT inconclusive, ClpP mod inconclusive, IL-1B inflam inh inconclusive
O=c1[nH]c(SCc2nc3ccccc3c(=O)n2-c2ccccc2)nc2ccccc12	DT40 TDP1 CPT 12µM, TDP1 cell noCPT inconclusive
C/C(=C\CO)CCC(C)CCCC(C)CCCC(C)C (centres undefined)	none (no result: D3 ag, ClpP mod, IL-1B inflam inh, D3 antag)
O=C(Nc1cccc(Cl)c1Cl)c1cc(S(=O)(=O)N2CCCCC2)ccc1F	DT40 TDP1 CPT inconclusive, TDP1 cell noCPT inconclusive (no result: IL-1B inflam inh, D3 antag)
COCC(=O)N1CCC2(CC1)CCN(C(=O)Nc1cccc(C#N)c1)CC2	none (no result: D3 ag, ClpP mod, IL-1B inflam inh, D3 antag)
COc1ccc(N(CC(=O)Nc2cccc(N(C)S(C)(=O)=O)c2)S(=O)(=O)c2ccc(C)cc2)cc1	DT40 TDP1 CPT inconclusive, TDP1 cell noCPT inconclusive
CN(C)/C=N/c1nc(-c2ccc3ccccc3c2)cs1	IL-1B inflam inh -61
COc1ccc(CCNC(=O)c2cc(-c3cc(C)cc(C)c3O)n[nH]2)cc1OC	DT40 TDP1 CPT inconclusive, TDP1 cell noCPT inconclusive
COc1ccc(CNC(=O)C2Cc3c(-c4ccccc4Oc4ccccc4)ccnc3O2)cc1OC (centres undefined)	DT40 TDP1 CPT 18µM, TDP1 cell noCPT 21µM
COC(=O)c1sc(NC(=O)c2oc3ccccc3c2C)nc1C	DT40 TDP1 CPT inconclusive, TDP1 cell noCPT 3.66µM
CCCC[C@@H]1CNCCN1CCc1cc(C(F)(F)F)cc(C(F)(F)F)c1	DT40 TDP1 CPT inconclusive, TDP1 cell noCPT 20.6µM, IL-1B inflam inh -61.3
CC(C)CC(NC(=O)OCC1c2ccccc2-c2ccccc21)C(=O)O (centres undefined)	none (no result: D3 ag, ClpP mod, IL-1B inflam inh, D3 antag)
COC(=O)c1ccc(N=c2sc(C(=O)OC)cc(=O)n2C)cc1	DT40 TDP1 CPT 20.6µM, TDP1 cell noCPT 25.9µM
COc1cc(OC)cc(C(=O)N2CCCC(c3nc(-c4ccc(C)o4)no3)C2)c1 (centres undefined)	TDP1 cell noCPT inconclusive (no result: ClpP mod)
O=C(Oc1ccccc1)N1CCC[C@@]2(CCN(c3ccccn3)C2)C1	none (no result: D3 ag, ClpP mod, IL-1B inflam inh, D3 antag)
CC1(c2nnc(-c3ccccc3)o2)CC(c2ccc(F)cc2)=NO1 (centres undefined)	none
CC(C)n1nc(C(=O)Nc2cccc(S(=O)(=O)NCc3ccco3)c2)c2ccccc2c1=O	DT40 TDP1 CPT inconclusive, TDP1 cell noCPT inconclusive
COc1ccc(C(CC(=O)N2CCCC(C)C2)c2c(OC)cc(OC)c3c(-c4ccccc4)cc(=O)oc23)cc1 (centres undefined)	DT40 TDP1 CPT inconclusive, TDP1 cell noCPT 15µM, ClpP mod inconclusive
COc1cc(NC(=O)CN(c2ccc(C)cc2)S(=O)(=O)c2cccc3nonc23)cc(OC)c1	DT40 TDP1 CPT inconclusive, TDP1 cell noCPT 18µM (no result: IL-1B inflam inh, D3 antag)
O=C(/C=C/c1ccc(-c2cccc([N+](=O)[O-])c2)o1)N1CCOCC1	DT40 TDP1 CPT 16.4µM, TDP1 cell noCPT 18.4µM
Cc1ccc(C(=O)NCC(c2ccc3c(c2)OCO3)N2CCN(c3ccc(F)cc3)CC2)cc1 (centres undefined)	DT40 TDP1 CPT 2.9µM, TDP1 cell noCPT 1.5µM (no result: IL-1B inflam inh, D3 antag)
O=C(O)CC(C(=O)OC1CCCCC1)N1CCOCC1 (centres undefined)	D3 antag -92
O=C(CSc1ncccn1)NN=C1CCCCCCC1	none
CNC(=O)COc1coc(CN2CCN(c3ccccc3F)CC2)cc1=O	none
Cc1cc(OCC(O)CN2CCc3ccccc3C2)cc(C(C)C)c1 (centres undefined)	DT40 TDP1 CPT inconclusive, TDP1 cell noCPT inconclusive, IL-1B inflam inh inconclusive, D3 antag -68
O=C(Nc1ccccc1F)c1cnc(N2CCCCC2)c2ccccc12	DT40 TDP1 CPT 16µM, TDP1 cell noCPT 23µM, ClpP mod inconclusive (no result: IL-1B inflam inh, D3 antag)
COc1ccc(CCC(=O)Nc2cccc(S(=O)(=O)N3CCOCC3)c2)cc1OC	DT40 TDP1 CPT 15µM, TDP1 cell noCPT inconclusive
CCC(=O)N1CCc2cc(S(=O)(=O)CCC(=O)N3CCN(c4cccc(C)c4)C(C)C3)ccc21 (centres undefined)	DT40 TDP1 CPT 11.6µM, TDP1 cell noCPT 4.61µM (no result: IL-1B inflam inh, D3 antag)
CCOC(=O)C1=CCN(S(=O)(=O)c2ccccc2C)C1c1ccccc1 (centres undefined)	DT40 TDP1 CPT 29µM, TDP1 cell noCPT 18µM
CC1CCN(c2nc3c(S(=O)(=O)c4ccc(Cl)cc4)nnn3c3ccsc23)CC1	DT40 TDP1 CPT inconclusive, TDP1 cell noCPT 16µM (no result: IL-1B inflam inh, D3 antag)
Cc1cc(C)n(-c2nc3ccccc3c(=O)n2OCC(=O)OCc2ccccc2)n1	DT40 TDP1 CPT 5.8µM, TDP1 cell noCPT 5.8µM
C#CCOCCOCCOCCNc1nc(N2CCN(C(=O)C([C@@H](C)CC)n3cc(C(N)COC(=O)C(F)(F)F)nn3)CC2)nc(N2CCN(C(=O)[C@H](CCC(=O)O)n3cc(C(N)CC(C)C)nn3)CC2)n1 (some centres undefined)	none
Cc1cccc(OCC(=O)Nc2ccc(N3CCN(C(=O)c4ccco4)CC3)cc2)c1	DT40 TDP1 CPT 18µM, TDP1 cell noCPT 21µM, IL-1B inflam inh -54
Nc1c(C(=O)Nc2ccc(Cl)cc2)sc2nc(N3CCOCC3)c3c(c12)CCCC3	DT40 TDP1 CPT inconclusive, TDP1 cell noCPT 15µM
Cc1ccc(CN2CCN(/N=C/C=C/c3ccccc3[N+](=O)[O-])CC2)cc1	DT40 TDP1 CPT 16µM, TDP1 cell noCPT 21µM, IL-1B inflam inh -89, D3 antag inconclusive (no result: ClpP mod)
COc1ccc2c(c1)nc(NCCCO)n2Cc1ccccc1	TDP1 cell noCPT inconclusive (no result: ClpP mod)
CCOC(=O)c1ccc(N=c2sc(C(=O)OC)cc(=O)n2Cc2ccc3c(c2)OCO3)cc1	DT40 TDP1 CPT 6.51µM, TDP1 cell noCPT 6.51µM
COc1ccc(C(CC(=O)N2CCCC(C)C2)c2c(OC)cc(OC)c3ccc(=O)oc23)cc1 (centres undefined)	DT40 TDP1 CPT inconclusive, TDP1 cell noCPT 18µM, ClpP mod inconclusive
COCCn1c(C)cc(C(=O)CSc2cc(C)c3ccccc3n2)c1C	DT40 TDP1 CPT inconclusive, TDP1 cell noCPT inconclusive, IL-1B inflam inh -69
Cc1ccc(C2CC(=O)N3CN(Cc4ccco4)CSC3=C2C#N)cc1 (centres undefined)	D3 antag -58.7
Cc1nc(NC(=O)CSc2nnc(N)s2)c(Cl)cc1Cl	none (no result: ClpP mod)
